Pf growth 96h: Primary qHTS for delayed death inhibitors of the malarial parasite plastid, 96 hour incubation. P. falciparum luciferase reporter growth, 96 h. Potency, µM (doses to about 28.7 µM), for inactives: at the highest dose activity change, negative = inhibition, hits mostly inhibitors. 320,000 tested, 6.9% active. AID 504834, 2011; active = well fitted inhibition curve with a large enough effect; inconclusive = small, poorly fitted or top-dose-only effect, or another doubt; inactive = no such curve, though single readings can be large or run the other way; note: potency is the fitted concentration of half-maximal effect; % is set by controls: 0 for no effect and ±100 for the full control effect
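P. falciparum expressing integrated firefly luciferase grown in erythrocytes (2% hematocrit, 0.05% parasitemia final) with compounds for 96 hours at 37 C, 5% CO2. Growth inhibition read as loss of luminescence after adding luciferase detection reagent.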
Pf growth 48h: Primary qHTS for delayed death inhibitors of the malarial parasite plastid, 48 hour incubation. AID 504832, 2011. 310,000 tested, 5.9% active. P. falciparum luciferase growth in erythrocytes, 48 h. Potency, µM (highest dose often 28.7 µM), without a hit: at the highest dose activity change, negative = inhibition, most hits filed as inhibitors; active = well fitted inhibition curve with a large enough effect; inconclusive = small, poorly fitted or top-dose-only effect, or another doubt; inactive = no such curve, though single readings can be large or run the other way; note: potency is the fitted concentration of half-maximal effect; % is set by controls: 0 for no effect and ±100 for the full control effect
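Read-out is firefly luciferase luminescence from an integrated reporter in P. falciparum, so falling signal marks reduced parasite growth. Infected erythrocytes were at 2% hematocrit and 0.1% parasitemia (final) in Albumax-supplemented RPMI 1640.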
NS1 function inh: qHTS Assay for Inhibitors of Influenza NS1 Protein Function. 270,000 tested, 0.4% active. Potency, µM (highest dose often 46.1 µM), without a hit: top-dose activity, positive = more growth; note: potency is the fitted concentration of half-maximal effect; actives are rising curves; nearly all actives have a fitted effect of over 50% in size
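Growth recovery, yeast-based: influenza A NS1 expressed in S. cerevisiae causes slow growth, and suppressors are detected by OD600. The parent strain without NS1 is used as positive control.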
SARS PLP yeast: qHTS of Yeast-based Assay for SARS-CoV PLP. Potency, µM (series often up to 32.9 µM), without a hit: at the top dose activity, positive = growth rescue, actives largely listed as activators. 330,000 tested, 0.19% active. S. cerevisiae expressing SARS-CoV PLpro, growth rescue; note: potency is the fitted concentration of half-maximal effect; 0% is about no effect; nearly all actives have a fitted effect of over 55% in size
Cycloheximide cs: Cycloheximide Counterscreen for Small Molecule Inhibitors of Shiga Toxin; 300,000 tested, 12% active; cell reporter, cycloheximide protein synthesis inhibition counterscreen; AID 2314, 2010; max response, %; in the data active = max response mostly above about 13%, no sharp cut-off; inactive = mostly below about 14%; note: read at 38.3 µM for the half of the compounds with a filed dose; 0% is about no effect
Shiga inhibitor: A qHTS for Small Molecule Inhibitors of Shiga Toxin. 290,000 tested, 9.2% active. inhibition, % at 38.7 µM. Vero cells, Shiga toxin protein synthesis inhibition reporter; in the data active = inhibition mostly above about 28%, no sharp cut-off; inactive = mostly below about 43%; note: 0% is about no effect
Numbers without * were called inactive; ? = inconclusive; . = not tested or not shown; [ ] = dose if it differs, or a comment. Compounds with a hit are over-represented: about 21% of the library has one in this group of screens. Unless noted, calls come from the whole dose curve.

SMILES	Pf growth 96h	Pf growth 48h	NS1 function inh	SARS PLP yeast	Cycloheximide cs	Shiga inhibitor
O=C(NC(=S)N1CCOCC1)c1ccc([N+](=O)[O-])cc1	-13%	15%	6%	27%	-4	10
CC(C)(C)NS(=O)(=O)c1ccc(CCC(=O)NCc2ccco2)cc1	12µM*	-28%	1%	2%	2	-7
CS(=O)(=O)N1N=C(c2ccccc2)CC1c1cccs1 (centres undefined)	?	31%	-12%	-1%	1	15
C#CCOCCOCCOCCNc1nc(N2CCN(C(=O)[C@H]([C@@H](C)CC)n3cc(CCCCN)nn3)CC2)nc(N2CCN(C(=O)[C@H](C)n3cc(CCC(=O)O)nn3)CC2)n1	?	11%	11%	8%	0	5
C/C(=N\NC(=O)c1nnn(-c2nonc2N)c1-c1cccs1)c1ccc(O)cc1	12µM*	12µM*	12%	18%	3	5
Cc1cccc(N2CCN(C(=O)CCCSc3nc4ccccc4[nH]3)CC2)c1C	9.3µM*	?	-13%	-23%	-2	-20
CC(NC(=O)NC12CC3CC(CC(C3)C1)C2)C1CCCO1 (centres undefined)	-13%	?	-25%	7%	8	-3
Nc1c(-c2ccccc2)cnn1-c1ccc(C(=O)O)cc1	173%	.	-7%	3%	48*	88*
C=CCc1cccc(/C=N/NC(=O)CCC(=O)Nc2ccc(C)cc2)c1O	0%	18%	6%	30%	-2	-12
Cc1cc(NC(=O)Cc2ccccc2)c2ccccc2n1	?	-14%	.	-6%	0	-10
O=C(CCc1nnc(-c2ccc3c(c2)OCO3)o1)NC(c1ccccn1)C(F)(F)F (centres undefined)	3%	60%	1%	0%	38*	64*
Cc1cnc(C(=O)OCc2ccc(C#N)cc2)cn1	42%	9%	7%	-7%	-6	-3
O=C(COC(=O)c1cccs1)Nc1ccccc1[N+](=O)[O-]	28%	-10%	-27%	-1%	10	13
COC(c1ccccc1)c1nnc(CCC(=O)NCc2ccc3ncccc3c2)o1 (centres undefined)	-20%	13%	0%	1%	-1	2
CC1C(=O)CC(c2ccccc2)NC1c1ccccc1 (centres undefined)	-1%	.	-1%	13%	-2	17
Cc1c(C)n(CC(O)CN2CCCCCC2)c2ccccc12 (centres undefined)	185%	?	3%	-7%	0	-3
Cc1cccc(C(C)(C)C)c1OCCCCN1CCCC1	9.3µM*	.	-5%	-2%	-5	-12
COc1cccc(NC(=O)NCCC2=CCCCC2)c1	?	34%	.	0%	19*	74*
CCOC(=O)c1ccc(N2Cc3cc(C)c(C)cc3C2)cc1O	0%	32%	3%	2%	19*	17
COc1ccc(OC)c(CC(=O)N2CCc3cc(OC)c(OC)cc3C2)c1	-8%	6%	1%	-1%	3	-4
CCCc1nnc(NC(=O)CCC(=O)N2CCN(C3CCCC3)CC2)s1	-8%	-14%	5%	5%	-4	-2
COc1cc2c(cc1OC)C(COc1ccccc1OC)N(C(=O)C(C)(C)C)CC2 (centres undefined)	-2%	12µM*	3%	2%	15	22
CN(C(=O)Cn1nnc(-c2ccccc2)n1)C1CCS(=O)(=O)C1 (centres undefined)	0%	7%	.	3%	.	.
COc1ccc(NC(=O)COC(=O)C2CCN(S(=O)(=O)c3cccs3)CC2)cc1OC	.	.	.	-16%	.	.
C/C(=N\OC(=O)c1ccccc1)c1cc(-c2ccc(Cl)cc2)no1	240%	148%	8%	5%	0	30
SMILES	Pf growth 96h	Pf growth 48h	NS1 function inh	SARS PLP yeast	Cycloheximide cs	Shiga inhibitor
COc1ccc(S(=O)(=O)N(CCc2ccccc2)CC(=O)O)cc1	193%	.	-3%	7%	0	30
CC(C)CC(=O)NC(Nc1ccccc1F)C(Cl)(Cl)Cl (centres undefined)	10µM*	-5%	-21%	4%	-3	-10
CC(C)CN(C(=O)C1COc2ccccc2O1)c1c(N)n(CC(C)C)c(=O)[nH]c1=O (centres undefined)	-23%	-11%	.	7%	.	.
CC1CCN(c2nc3c(c(=O)[nH]c(=O)n3C)n2Cc2ccccc2Cl)CC1	9.3µM*	-22%	-43%	-12%	-2	-4
CCOC(=O)C1CCN(C(=O)COC(=O)c2cccc(F)c2)CC1	9%	?	.	0%	22*	72*
COc1ccc(C2c3ccc4ccccc4c3Oc3ncn(CCCO)c(=N)c32)cc1OC (centres undefined)	1.9µM*	?	3%	0%	-1	-15
Cc1ccc2nc(/C(C#N)=C\c3ccc(N4CCOCC4)o3)[nH]c2c1	?	32%	?	3%	46*	47*
CNc1oc(-c2ccccc2)nc1C#N	150%	21%	-6%	-8%	20*	38*
Nc1nc(CSc2n[nH]c(-c3ccccc3)n2)nc(Nc2ccccc2)n1	?	-1%	-22%	-1%	-1	-10
CNC(=O)NC(=O)COC(=O)c1ccccc1OCc1ccccc1	38%	?	.	0%	4	13
O=C(c1ccco1)N1CCN(c2ncnc3c(-c4ccc(Cl)cc4)nsc23)CC1	-4%	182%	-3%	-1%	48*	101*
C#Cc1ccc([C@@H]2C=C(C(=O)N3CCOCC3)O[C@H](OCC)[C@H]2CCCO)cc1	?	?	-4%	1%	11	15
CCC(C(=O)OCc1csc(CC(=O)Nc2ccccc2C)n1)c1ccccc1 (centres undefined)	?	12µM*	.	-1%	.	.
Nc1c(-c2ccc(Cl)cc2)cnc2c(-c3ccccc3)cnn12	344%	14%[0.00184 µM]	-2%	-3%	36*	89*
Clc1ccc(CN2CCC(c3nc4ccc(Cl)cc4[nH]3)CC2)cc1	?	10µM*	-32%	2%	1	-16
O=C(OCC#CCSc1nnc(-c2cccc3ccccc23)o1)c1cnc[nH]1	?	?	.	-2%	.	.
Cc1cc(C(C)(C)C)ccc1NC(=O)CC(C)(C)CC(=O)O	30%	57%	7%	1%	49*	82*
CCC1SC(=Nc2cccc(C)c2)NC1=O (centres undefined)	10µM*	19%	-2%	1%	4	-7
CCn1c(/C=C/c2c(C)[nH]c3ccccc23)nc2ccccc2c1=O	30%	1%	9%	17%	7	10
COc1cccc(-c2nc(CS(=O)(=O)c3ccccc3)no2)c1	?	136%	-14%	2%	51*	91*
